Shown are actives, neighbours in structure and some others; about 12% of the full set was active somewhere.
L major viab – reduces viability of Leishmania major promastigotes; resazurin fluorescence viability; inhibition, % at 10 µM; 200,000 compounds, 9% hits; in the data active means inhibition above about 50%;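 further: promastigotes grown with compound for 44 hours at 28 °C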
CHOP inhibitor – blocks CHOP induction under ER stress. CHO-K1 CHOP-promoter luciferase, tunicamycin-induced, 15-18 h. 220,000 compounds, 3.8% hits. inhibition, % at 10 µM;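 active means compounds that reduced the stress-induced luciferase reporter signal by more than about 70% of percent inhibition, limit read from the data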;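 further: 0% = tunicamycin plus vehicle and 100% = wells without tunicamycin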
Arbovirus anti – blocks arbovirus infection. 200,000 compounds, 0.37% hits. arbovirus infection cell-based antiviral screen. inhibition, % at 10 µM; in the data active means inhibition above about 30%
WT yeast gro inh – growth inhibition of WT yeast, mitochondrial fusion screen | mitochondrial fusion phenotypic screen, WT strain | inhibition, % at 10 µM | 190,000 compounds, 2.1% hits; in the data active means inhibition above about 58%; tested in S. cerevisiae
An asterisk follows results filed as active.

For O=c1c2cc(Cl)ccc2nc(-c2ccc(Cl)c(Cl)c2)n1O the results were CHOP inhibitor 102.3*.
COc1ccc(NC(=O)CCN2CCN(S(=O)(=O)c3ccc(Cl)cc3)CC2)cc1 was read as L major viab 93.3*, CHOP inhibitor 13.0, Arbovirus anti 1.3 and WT yeast gro inh -2.6.
COc1cc(/C=C(\NC(C)=O)C(=O)Nc2ccc(NC(C)=O)cc2)ccc1OC(C)=O was read as L major viab 57.4*, CHOP inhibitor 22.9, Arbovirus anti -1.7 and WT yeast gro inh 0.1.
For O=C(NCCN1CCN(C(=O)c2cccs2)CC1)C(=O)Nc1ccc(Br)cc1 the results were L major viab 73.4*, CHOP inhibitor 27.9 and Arbovirus anti 0.1.
`C=CCOc1ccccc1CNc1ccccc1C` gave L major viab -1.1, CHOP inhibitor 70.1*, Arbovirus anti 0.4 and WT yeast gro inh -13.1.
`FC(F)(F)c1cc(CO[C@H]2CCCN[C@H]2c2ccccc2)cc(C(F)(F)F)c1` gave CHOP inhibitor -12.1.
`O=C(CN(CCc1ccccc1)S(=O)(=O)c1ccc(Cl)cc1)N/N=C/c1ccc2c(c1)OCO2` gave L major viab 47.6, CHOP inhibitor 76.8*, Arbovirus anti -10.1 and WT yeast gro inh -17.3.
Cc1ccc(-c2nn(-c3ccccc3)cc2C2SCC(=O)N2Cc2ccccc2)o1 (stereo not given) was read as L major viab 14.9, CHOP inhibitor 42.0, Arbovirus anti 13.2 and WT yeast gro inh 46.7.
COc1ccc(/C=C2\SC(=O)N(CCNC(=O)Cn3cnnn3)C2=O)cc1 was read as L major viab 55.8*, CHOP inhibitor -10.5, Arbovirus anti 3.8 and WT yeast gro inh -17.6.
For Fc1ccc(CN2CCN(C(=S)NCCc3ccccc3)CC2)c(Cl)c1 the results were L major viab 1.0, CHOP inhibitor 84.8*, Arbovirus anti 4.6 and WT yeast gro inh 8.1.
Screening O=c1cc(CN2CCN(c3cccc(Cl)c3)CC2)c2cc(O)c(-c3ccccc3)cc2o1 returned L major viab 4.4, CHOP inhibitor 56.2, Arbovirus anti 6.9 and WT yeast gro inh 22.4.
Screening Cc1cccnc1NC(=O)C(C)N1C(=O)c2ccccc2C1=O (stereo not given) returned CHOP inhibitor -11.6.
Screening O=C(NCCCn1ccnc1)NC(C(F)(F)F)C(F)(F)F returned L major viab -7.6, CHOP inhibitor 25.4, Arbovirus anti -2.9 and WT yeast gro inh -6.2.
`Cc1cc(C)cc(Nc2cc(=O)n(C3CCCCC3)c(=O)[nH]2)c1` gave L major viab -2.8, CHOP inhibitor 87.0*, Arbovirus anti 20.4 and WT yeast gro inh -16.3.
For Cc1cccc(NC(=S)NC2CC3CCC(C2)N3Cc2ccco2)c1C (stereo not given) the results were L major viab 90.0*, CHOP inhibitor -1.7, Arbovirus anti 8.0 and WT yeast gro inh 6.1.
For CCOc1cc(CNc2ccc(Br)cc2)cc(Br)c1OCC(=O)NC(C)(C)C the results were L major viab 5.2, CHOP inhibitor 31.1, Arbovirus anti -36.7 and WT yeast gro inh 26.8.
`Cc1ccc2nc(-c3cccc(N)c3)[nH]c2c1` gave L major viab 6.7, Arbovirus anti -19.2 and WT yeast gro inh 26.6.
For O=C(CSc1nnc(COc2ccccc2Cl)o1)NC(=O)NC1CCCC1 the results were L major viab -1.4, CHOP inhibitor 79.4*, Arbovirus anti 2.6 and WT yeast gro inh 33.3.
`COc1ccccc1-n1cc(CN2CCCC(CO)(Cc3cccc(Cl)c3)C2)cn1` (stereo not given) gave L major viab 26.8, CHOP inhibitor 32.8, Arbovirus anti -28.6 and WT yeast gro inh -6.8.
COc1ccc(C(=O)C(CN2CCOCC2)c2ccccc2)cc1 (stereo not given) was read as L major viab 100.6*, CHOP inhibitor -42.4, Arbovirus anti -41.3 and WT yeast gro inh 33.2.
For CCOC(=O)C1CCN(Cc2ccc(O)c(OC)c2)CC1 the results were L major viab 84.5*, CHOP inhibitor -3.3, Arbovirus anti 14.8 and WT yeast gro inh 0.0.
`CCCN(CCC)CCCNC(=O)CS(=O)Cc1nc(-c2ccc(OC)c(OC)c2)oc1C` (stereo not given) gave L major viab 7.5, CHOP inhibitor -15.1, Arbovirus anti 3.5 and WT yeast gro inh 71.0*.
For CCc1ccccc1NC(=S)NC1CC2CCC(C1)N2Cc1ccco1 (stereo not given) the results were L major viab 71.3*, CHOP inhibitor 18.1, Arbovirus anti -0.4 and WT yeast gro inh -0.4.
CC(C)CCn1cnc2c(oc3nc4c(cc32)CCCC4)c1=O was read as CHOP inhibitor 15.3.
c1ccc(-c2ccccc2OCCN2CCOCC2)cc1 was read as L major viab -0.2, CHOP inhibitor -35.4, Arbovirus anti 7.8 and WT yeast gro inh -0.1.
For O=C1CCN(S(=O)(=O)c2ccc(Cl)cc2)CCN1 the results were CHOP inhibitor 4.5.
Screening FC(F)(F)c1cccc(Cc2noc(CN3CCC(c4ccncc4)CC3)n2)c1 returned L major viab 98.4*, CHOP inhibitor 26.0, Arbovirus anti 9.3 and WT yeast gro inh 29.1.
For CCN1C(=O)[C@@H]2[C@H](C1=O)[C@@H]1C[C@H]3C(=O)N(CC)C(=O)[C@H]3[C@@H]3C1=C(C(=O)N1C(=O)OC(=NCC4CC4)[C@]31C)[C@@H]2C the results were CHOP inhibitor -12.0.
Screening COc1c(C)cc(C(=O)C2CCCN(Cc3ccc(Oc4ncccn4)cc3)C2)cc1C (stereo not given) returned L major viab 82.1*, CHOP inhibitor 21.5, Arbovirus anti 4.2 and WT yeast gro inh -2.8.
O=[N+]([O-])c1ccc2c(OCc3nnc(-c4ccccc4Br)o3)ncnc2c1 was read as CHOP inhibitor -1.3.
Screening COCCN(C(=O)c1ccccc1OC1CCN(S(C)(=O)=O)CC1)C(C)C returned L major viab -2.2, CHOP inhibitor 6.8, Arbovirus anti 2.7 and WT yeast gro inh 7.9.
COC(=O)CCn1nnc(-c2ccc(C(C)C)cc2)n1 was read as L major viab -4.2, CHOP inhibitor 88.1*, Arbovirus anti 10.2 and WT yeast gro inh -2.2.
Screening CCc1ccc(/C=C/C(=O)C2C(=O)c3ccccc3C2=O)cc1 returned L major viab 0.7, CHOP inhibitor 90.2*, Arbovirus anti 5.1 and WT yeast gro inh 7.4.
O=C(Cc1cc(=O)[nH][nH]1)N/N=C/C=C/c1ccccc1 was read as L major viab 72.5*, CHOP inhibitor -0.5, Arbovirus anti -0.3 and WT yeast gro inh -4.8.
For O=C(CCn1c(=O)c2ccccc2n(Cc2cccnc2)c1=O)NCc1ccc2c(c1)OCO2 the results were L major viab -4.4, CHOP inhibitor 21.2, Arbovirus anti -11.2 and WT yeast gro inh 15.3.
CCCn1c(N)cc(=O)n(C)c1=O was read as L major viab -2.3, CHOP inhibitor 45.5, Arbovirus anti 4.0 and WT yeast gro inh 9.7.
